Our source for the growth inhibition, inhibition and outcome values is PubChem BioAssay.

Assay [1] in a line: antimalarial activity against Dd2 strain (AID 2302;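 active = growth inhibition above 50% at the single 2 µM test dose, taken to imply half-maximal potency below 2 µM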;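 note: 0% = DMSO untreated growth and 100% = chloroquine plus artemisinin killed control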). To be noted: P. falciparum Dd2 in RBCs, LDH growth readout, 72 h; at 2 µM; active compounds read high.
Assay [2] is described as follows: HepG2 cytotoxicity, primary screen, cytotoxicity control for P. falciparum antimalarial project, cell-based, ATP luminescence (AID 2303;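 active = inhibition above 50%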;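 note: 0% = DMSO wells and 100% = digitonin-killed cells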). To be noted: HepG2 viability, 24-48 h, at 10 µM, active compounds read high.
Assay [3] has as its target L-lactate dehydrogenase (Plasmodium falciparum (isolate CDC / Honduras)) (UniProt Q27743). In words: PfLDH activity inhibition – cell lysate, 3D7 strain, counter-screen for P. falciparum growth inhibition project (AID 2304).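 Note: 0% = vehicle and 100% = reference inhibitor.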 The note with it: P. falciparum 3D7 crude extract, LDH APAD/NBT absorbance; at 2 µM; active compounds read high. In general terms: Counterscreens check selectivity or assay interference.

Assay [4] is described as follows: inhibition of 3D7 malaria parasite growth – strain 3D7 (AID 2306).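 Note: 0% = DMSO wells and 100% = chloroquine plus artemisinin control wells.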 The note with it: P. falciparum 3D7 erythrocytic growth, LDH absorbance, 72 h; at 2 µM; active compounds read high.
Assay [5] concerns the target Calcium-dependent protein kinase 1 (Plasmodium falciparum (isolate 3D7)) (UniProt P62344). Kind of assay: PfCDPK1 kinase inhibitors, biochemical, TCAMS library (AID 1159585; cut-off not given, nearly all actives have IC50 up to about 0.98 µM;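 note: inhibitors leave more ATP so luminescence rises with inhibition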). The note with it: recombinant PfCDPK1, Kinase-Glo ATP depletion luminescence.
For assay [6], the target named is Plasmodium falciparum protein kinase 6 (PK6, PF3D7_1337100) (UniProt Q8IDW1). Kind of assay: PfPK6 kinase inhibitors, biochemical, TCAMS library (AID 1159586). The note with it: recombinant PfPK6, Kinase-Glo ATP depletion luminescence. (In general: Kinase-Glo measures the ATP left after a reaction by luminescence.)
Sequence of Plasmodium falciparum protein kinase 6 (PK6, PF3D7_1337100) (Q8IDW1 1-305): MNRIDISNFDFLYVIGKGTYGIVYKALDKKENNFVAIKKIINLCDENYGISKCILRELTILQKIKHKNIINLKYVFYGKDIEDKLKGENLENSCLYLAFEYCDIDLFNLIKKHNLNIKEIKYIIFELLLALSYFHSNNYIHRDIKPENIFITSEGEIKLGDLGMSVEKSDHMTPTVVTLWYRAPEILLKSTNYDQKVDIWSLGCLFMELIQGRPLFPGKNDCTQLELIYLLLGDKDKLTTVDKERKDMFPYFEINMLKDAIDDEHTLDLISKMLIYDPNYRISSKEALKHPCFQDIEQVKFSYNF
Assay [7] has as its target Protein kinase 7 (PK7), Plasmodium falciparum 3D7 (PF3D7_0213400) (UniProt Q7YTF7). In words: inhibition of Plasmodium PK7 catalytic activity – biochemical, TCAMS antimalarial set, Kinase-Glo luminescence (AID 1159587). The note with it: recombinant PfPK7, Kinase-Glo ATP depletion luminescence.
The target of assay [8] is Calcium-dependent protein kinase 4 (Plasmodium falciparum (isolate 3D7)) (UniProt Q8IBS5). Kind of assay: PfCDPK4 kinase inhibitors, biochemical, TCAMS library (AID 1159588; cut-off not given, nearly all actives have IC50 up to about 0.91 µM). To be noted: recombinant PfCDPK4, Kinase-Glo ATP depletion luminescence.
Sequence of Calcium-dependent protein kinase 4 (Plasmodium falciparum (isolate 3D7)) (Q8IBS5 whole entry, looked up): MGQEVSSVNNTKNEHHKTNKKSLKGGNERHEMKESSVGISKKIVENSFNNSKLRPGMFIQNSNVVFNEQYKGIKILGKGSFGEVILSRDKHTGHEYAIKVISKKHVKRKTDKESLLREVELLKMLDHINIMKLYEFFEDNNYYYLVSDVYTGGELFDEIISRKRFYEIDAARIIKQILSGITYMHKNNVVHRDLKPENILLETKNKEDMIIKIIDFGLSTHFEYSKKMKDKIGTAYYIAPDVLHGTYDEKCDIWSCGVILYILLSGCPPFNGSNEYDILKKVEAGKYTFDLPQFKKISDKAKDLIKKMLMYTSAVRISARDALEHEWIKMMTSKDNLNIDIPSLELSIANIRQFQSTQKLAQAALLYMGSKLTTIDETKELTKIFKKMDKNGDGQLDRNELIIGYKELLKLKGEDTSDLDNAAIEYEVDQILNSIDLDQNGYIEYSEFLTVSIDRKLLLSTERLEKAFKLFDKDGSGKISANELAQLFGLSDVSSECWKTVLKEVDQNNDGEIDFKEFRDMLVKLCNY

Values without a mark were called inactive. For some of these results: Potency and affinity values are given separately. The source made the active and inactive calls. Unless noted, the rule behind the calls is not given here.

Sequence of Calcium-dependent protein kinase 1 (Plasmodium falciparum (isolate 3D7)) (P62344 whole entry, looked up): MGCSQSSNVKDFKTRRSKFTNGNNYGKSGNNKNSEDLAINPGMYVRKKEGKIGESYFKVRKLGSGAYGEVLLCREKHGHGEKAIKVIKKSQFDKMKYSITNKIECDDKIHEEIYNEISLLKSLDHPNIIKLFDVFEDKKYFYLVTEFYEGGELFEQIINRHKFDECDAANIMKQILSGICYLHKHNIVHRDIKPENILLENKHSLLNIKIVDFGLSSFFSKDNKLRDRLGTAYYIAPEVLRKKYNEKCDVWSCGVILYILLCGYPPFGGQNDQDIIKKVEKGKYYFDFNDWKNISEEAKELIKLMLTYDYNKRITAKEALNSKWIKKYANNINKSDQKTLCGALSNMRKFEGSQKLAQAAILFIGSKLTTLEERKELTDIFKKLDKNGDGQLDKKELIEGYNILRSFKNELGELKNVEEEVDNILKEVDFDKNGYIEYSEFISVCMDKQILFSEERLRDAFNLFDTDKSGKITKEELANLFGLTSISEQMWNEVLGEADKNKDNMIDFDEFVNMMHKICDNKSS
Sequence of L-lactate dehydrogenase (Plasmodium falciparum (isolate CDC / Honduras)) (Q27743 whole entry, looked up): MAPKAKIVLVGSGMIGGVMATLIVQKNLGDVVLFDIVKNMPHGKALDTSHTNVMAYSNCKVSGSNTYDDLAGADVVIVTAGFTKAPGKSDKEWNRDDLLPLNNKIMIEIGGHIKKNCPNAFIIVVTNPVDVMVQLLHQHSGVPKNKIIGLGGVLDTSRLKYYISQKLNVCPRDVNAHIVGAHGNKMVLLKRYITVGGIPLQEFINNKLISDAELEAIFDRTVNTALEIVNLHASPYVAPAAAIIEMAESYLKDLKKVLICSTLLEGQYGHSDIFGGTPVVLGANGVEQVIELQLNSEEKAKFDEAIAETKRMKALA
Sequence of Protein kinase 7 (PK7), Plasmodium falciparum 3D7 (PF3D7_0213400) (Q7YTF7 1-343): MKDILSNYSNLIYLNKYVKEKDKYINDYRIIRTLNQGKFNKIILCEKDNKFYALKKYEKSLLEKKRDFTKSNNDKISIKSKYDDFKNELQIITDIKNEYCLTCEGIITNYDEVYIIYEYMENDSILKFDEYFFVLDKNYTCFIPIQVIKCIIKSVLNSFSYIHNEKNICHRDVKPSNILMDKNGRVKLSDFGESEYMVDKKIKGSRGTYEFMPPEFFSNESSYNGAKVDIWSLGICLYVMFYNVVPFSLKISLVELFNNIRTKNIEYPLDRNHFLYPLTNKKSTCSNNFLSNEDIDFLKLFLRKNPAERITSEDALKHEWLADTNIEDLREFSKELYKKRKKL

For the molecule `O=C(N[C@H]1CCN(Cc2ccc(OCCN3CCNCC3)c3ccccc23)C1)c1ccc(Cl)c(Cl)c1`, the values for the growth inhibition in assay [1] and in assay [4] were 99% (active) and 100% (active), respectively. Further, the results for the inhibition in assay [2] and in assay [3] were 53% (active) and -2%, respectively. Besides, the result in assay [5], in assay [6], in assay [7] and in assay [8] was inactive.

As for `O=C(/C=C/c1ccc(Cl)c(Cl)c1)N1CCC(CN2CCC(Cc3nc4ccccc4[nH]3)CC2)CC1`, the growth inhibition in assay [1] was 95% (active); in assay [4] it was 101% (active). For the same molecule, the inhibition (in general, the drop in the measured response relative to a control, in per cent) in assay [2] was 34%; in assay [3] it was -2%. For the same molecule, the result in assay [5], in assay [6], in assay [7] and in assay [8] was inactive.

Take `O=C(Nc1ccc2c(c1)CCC2)N[C@H]1CCN(Cc2ccc(OCCCN3CCCCC3)cc2)C1`: the growth inhibition is -2% in assay [1] and 96% (active) in assay [4]. For the same molecule, the inhibition in assay [2] was 9%; in assay [3] it was -2%. Besides, the outcome in assay [5], in assay [6], in assay [7] and in assay [8] was inactive.

As for `CC(C)Cc1cn(-c2nc(-c3nc4ccccc4[nH]3)cs2)c2cc(Cl)ccc12`, the figures for the growth inhibition in assay [1] and in assay [4] were 68% (active) and 99% (active), respectively. Further, the inhibition in assay [2] was 9%; in assay [3] it was -3%. For the same molecule, the outcome in assay [5], in assay [6], in assay [7] and in assay [8] was inactive.

In the case of `O=C(N[C@@H](CC1CCCCC1)C(=O)NCCN1CCCC1)c1ccc(O)c(-c2cccc(C(F)(F)F)c2)c1`, the values for the growth inhibition in assay [1] and in assay [4] were 55% (active) and 99% (active), respectively. For the same molecule, the inhibition in assay [2] is -11%; in assay [3], -4%. The outcome in assay [5], in assay [6], in assay [7] and in assay [8] was inactive.

`CCCNC(=O)c1ccc(N2CCC(c3ccccc3C)CC2)nc1`: the growth inhibition was 80% (active) in assay [1] and 86% (active) in assay [4]. Besides, the inhibition in assay [2] was 6%; in assay [3], 2%. For the same molecule, the result in assay [5], in assay [6], in assay [7] and in assay [8] was inactive.

Regarding `COc1cc(OC)nc(C(Sc2ccc(NC(=O)c3cccs3)cc2)c2ccccc2)n1` (stereo not given), the growth inhibition in assay [1] is 96% (active); in assay [4] it was 97% (active). For the same molecule, the inhibition is 7% in assay [2] and -1% in assay [3]. Also, the outcome in assay [5], in assay [6], in assay [7] and in assay [8] was inactive.

Turning to `COc1cccc(CCN(Cc2ccccc2-c2ccc(CNC3CC(C)(C)NC(C)(C)C3)cc2)C(=O)NC2CCCCC2)c1`, the growth inhibition in assay [1] is 99% (active); in assay [4], 103% (active). Besides, the inhibition is 97% (active) in assay [2] and -1% in assay [3]. Moreover, the result in assay [5], in assay [6], in assay [7] and in assay [8] was inactive.

`O=C(Nc1ccc(-c2ccccc2)c(OCCN2CCNCC2)c1)c1ccc(-c2ccc(Cl)cc2)cc1`: the growth inhibition in assay [1] is 31%; in assay [4] it was 96% (active). Further, the inhibition is 92% (active) in assay [2] and -8% in assay [3]. Besides, the outcome in assay [5], in assay [6], in assay [7] and in assay [8] was inactive.

`CC(C)(C)c1ccc(CNC(=O)COc2ccc(-c3nnc(-c4cccc([N+](=O)[O-])c4)o3)cc2[N+](=O)[O-])cc1`: the growth inhibition was 25% in assay [1] and 93% (active) in assay [4]. The inhibition is 10% in assay [2] and -7% in assay [3]. In addition, the result in assay [5], in assay [6], in assay [7] and in assay [8] was inactive.

`c1cc(CN2CCCCC2)cc(-c2ccc(-c3nc4ccccc4[nH]3)cc2)c1`: the growth inhibition in assay [1] was 88% (active); in assay [4], 101% (active). The inhibition in assay [2] is 9%; in assay [3], -2%. For the same molecule, the result in assay [5], in assay [6], in assay [7] and in assay [8] was inactive.

In the case of `Oc1cccc(-c2nc3ccc(C4=N[C@@H]5CCCC[C@H]5N4)cc3[nH]2)c1`, the growth inhibition is 99% (active) in assay [1] and 94% (active) in assay [4]. Moreover, the inhibition was 3% in assay [2] and 2% in assay [3]. Besides, the outcome in assay [5], in assay [6], in assay [7] and in assay [8] was inactive.

For the molecule `Cc1ccc(-c2cnc(N)c3cc(-c4ccnc(N)n4)ccc23)cc1`, the figures for the growth inhibition in assay [1] and in assay [4] were 94% (active) and 99% (active), respectively. Also, the inhibition is 41% in assay [2] and -5% in assay [3]. In addition, the result in assay [5], in assay [6], in assay [7] and in assay [8] was inactive.

Consider `CCOc1ccc(-c2nonc2NC(=O)c2ccc(OC)cc2)cc1OCC`, for which the growth inhibition in assay [1] was 77% (active); in assay [4], 98% (active). The inhibition in assay [2] and in assay [3] was -1% throughout. In addition, the result in assay [5], in assay [6], in assay [7] and in assay [8] was inactive.

As to `CON=Cc1ccn(-c2ccc(O)c3c2C[C@H]2C[C@H]4[C@H](N(C)C)C(=O)C(C(N)=O)=C(O)[C@@]4(O)C(=O)C2=C3O)c1`, the growth inhibition in assay [1] is 70% (active); in assay [4], 96% (active). For the same molecule, the results for the inhibition in assay [2] and in assay [3] were 3% and -1%, respectively. Also, the outcome in assay [5], in assay [6], in assay [7] and in assay [8] was inactive.

Regarding `COc1cccc(C(=O)NCc2cccs2)c1OCc1ccccc1`, the growth inhibition in assay [1] is -1%; in assay [4], 96% (active). Besides, the figures for the inhibition in assay [2] and in assay [3] were -12% and 5%, respectively. In addition, the outcome in assay [5], in assay [6], in assay [7] and in assay [8] was inactive.

For `COc1cc2c(cc1OCCN1CCC(N)CC1)N(C(=O)/C=C/c1ccccc1Cl)CC2`, the growth inhibition in assay [1] is 18%; in assay [4], 91% (active). The inhibition in assay [2] is 19%; in assay [3], -7%. The result in assay [5], in assay [6], in assay [7] and in assay [8] was inactive.

Regarding `COc1cc2nc(-c3ccccc3)nc(N3CCN(C(=O)c4ccco4)CC3)c2cc1OC`, the growth inhibition is 87% (active) in assay [1] and 89% (active) in assay [4]. Moreover, the figures for the inhibition in assay [2] and in assay [3] were -7% and 7%, respectively. In addition, the outcome in assay [5], in assay [6], in assay [7] and in assay [8] was inactive.

For the molecule `O=C(NCCCCN1CCC(c2cccc3ccccc23)CC1)c1ccc(NC(=O)c2ccc(Cl)cc2)cc1`, the growth inhibition was 39% in assay [1] and 99% (active) in assay [4]. For the same molecule, the inhibition in assay [2] was 20%; in assay [3] it was 2%. The outcome in assay [5], in assay [6], in assay [7] and in assay [8] was inactive.

With `Cc1cccc(CNc2nccc3[nH]c4ccccc4c23)c1`, the growth inhibition was 51% (active) in assay [1] and 92% (active) in assay [4]. Moreover, the inhibition was 14% in assay [2] and 0% in assay [3]. Further, the outcome in assay [5], in assay [6], in assay [7] and in assay [8] was inactive.
